# Screens deposited in PubChem by several laboratories.
# ALR inh: inhibitors of human sulfhydryl oxidase ALR; actives 3.8% (n = 290,000); inhibition, % (no concentration beside the values); AID 485317; purified ALR, DTT oxidation, H2O2 HRP-luminol luminescence;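 active = mean replicate inhibition above about 79%, with every replicate also reaching it, limit read from the data; inconclusive = only one of the two criteria met; inactive = mean below limit and not every replicate reaching it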
# PHOSPHO1 inh: blocks human PHOSPHO1 phosphatase activity; Q8TCT1; recombinant PHOSPHO1, absorbance phosphatase assay; inhibition, % at 13.3 µM; actives 1.1% (n = 290,000); AID 1565; in the data active = inhibition above about 60%
# Target sequence (Q8TCT1 whole entry, looked up): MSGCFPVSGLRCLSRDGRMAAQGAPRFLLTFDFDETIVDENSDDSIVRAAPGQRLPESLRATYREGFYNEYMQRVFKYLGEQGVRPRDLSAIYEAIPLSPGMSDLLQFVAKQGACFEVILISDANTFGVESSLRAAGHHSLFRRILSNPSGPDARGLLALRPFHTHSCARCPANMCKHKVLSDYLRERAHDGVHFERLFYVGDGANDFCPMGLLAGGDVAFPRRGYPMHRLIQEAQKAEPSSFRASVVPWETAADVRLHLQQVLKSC
# A3A deaminase: inhibitors of human APOBEC3A DNA deaminase | actives 0.41% (n = 330,000) | recombinant A3A, FAM/TAMRA ssDNA deamination fluorescence | inhibition, % at 20 µM;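 active = at least 40% inhibition at 20 µM here, with at most 30% in a related deaminase screen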;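 also: plate controls were A3A with DMSO for no effect and wells lacking A3A enzyme for full effect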
# Target sequence (P31941 whole entry, looked up): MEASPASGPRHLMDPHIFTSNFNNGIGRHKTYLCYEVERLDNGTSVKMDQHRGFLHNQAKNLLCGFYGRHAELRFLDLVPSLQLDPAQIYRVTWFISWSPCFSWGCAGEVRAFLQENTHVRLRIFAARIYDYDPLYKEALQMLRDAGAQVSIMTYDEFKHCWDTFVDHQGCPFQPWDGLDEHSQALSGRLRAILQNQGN
# A3G deaminase: blocks human APOBEC3G single-stranded DNA deamination. Q9HC16. inhibition, % at 20 µM. actives 0.28% (n = 330,000). AID 493012. recombinant A3G, ssDNA deamination FAM/TAMRA fluorescence;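 active = inhibition of at least 40% at 20 µM, with no more than 30% in the related APOBEC3A deaminase screen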;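 also: plate controls were DMSO wells with A3G for no effect and wells lacking A3G enzyme for full effect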
# aDG glyco act: increases alpha dystroglycan glycosylation; Pro5-aDG cells, alpha-DG glycosylation AlphaScreen (IIH6); 0% Pro5, 100% B10-LARGE cell signal; activation, % at 10 µM; actives 0.22% (n = 360,000);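 active = activation of at least 8% versus controls, or a plate z-score of at least 8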;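 also: Pro5 are CHO cells carrying HIG-tagged alpha-DG that lacks glycosylation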
# rCAG RNA binder: molecules binding r(CAG) RNA repeats; r(CAG) RNA repeat, TO-PRO-1 dye displacement fluorescence; actives 1.3% (n = 370,000); inhibition, % at 3 µM;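 active = inhibition above the plate cutoff, the mean of all test compounds on that plate plus 3 SD, cut at about 35% in these data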;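 also: 0% = DMSO alone and 100% = 100 µM mitoxantrone as full dye displacement; higher means more dye released from RNA so lower well fluorescence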
# Starred values were filed as active, the others as inactive; ? = inconclusive; nt = no result shown. Compounds with a hit are over-represented: about 5.4% of the library has one in this group of screens.
SMILES,ALR inh,PHOSPHO1 inh,A3A deaminase,A3G deaminase,aDG glyco act,rCAG RNA binder
CCOC(=O)c1[nH]c2cc(OC)c(OC)cc2c1NC(=O)c1ccc2c(c1)OCO2,-1.8,67.8*,0.2,-4.2,-0.3,9.7
O=C(O)Cc1sc(NCCc2ccccc2)nc1-c1ccc(F)cc1,22.3,14.3,-2.6,1.0,0.1,7.7
CCOC(=O)c1sc(-c2ccccc2)cc1NC(=O)Nc1ccc([N+](=O)[O-])cc1,98.6*,11.1,0.9,1.1,-0.4,9.4
CCc1cccc(NC(=O)CSC2=NS(=O)(=O)c3ccccc32)c1,98.7*,94.2*,-0.9,-26.2,0.0,3.2
COc1ccccc1C(=O)Nc1nc(-c2cccs2)c(NC(C)=O)s1,-8.9,18.6,-1.5,-0.2,-0.5,9.9
CC(c1ccccc1)n1cc(C(=O)N2CCCC2)nn1 (configuration not stated),nt,nt,nt,nt,nt,-1.3
COC(=O)c1ccc(/C=C/C(=O)c2ccc(OC)c(OC)c2)cc1,98.6*,17.9,-4.7,-3.7,1.6,nt
Nc1nc2ccc(S(=O)(=O)N3CCCCC3)cc2s1,97.7*,50.4,1.7,-1.7,1.0,3.8
CC(C)(c1ccc(O)cc1)c1ccc(O)cc1,91.3*,27.0,-0.5,1.4,0.1,-3.0
COc1ccc(S[C@]2(C(=O)NCCc3ccccc3)CC(=O)N[C@@H]2c2ccc(OC)cc2)cc1,nt,nt,nt,nt,nt,1.6
c1ccc(-c2ncc(CSc3nncn3-c3ccccc3)s2)cc1,nt,30.1,1.7,-4.6,2.0,-6.1
COc1ccccc1CN1Cc2ccccc2Oc2ccccc2S1(=O)=O,nt,nt,nt,nt,nt,3.1
N#CCC(=O)Nc1ccc(C(=O)OCC(=O)Nc2ccc3ccccc3c2)cc1,91.8*,nt,23.5,-10.4,0.3,31.5
COc1ccccc1NC(=O)Nc1nnc(Cc2ccccc2F)s1,-6.1,33.0,-3.6,-7.7,-0.1,6.8
CN(Cc1ccc2c(c1)CCCN2C)C(=O)[C@H]1O[C@@H](n2ccc(=O)[nH]c2=O)[C@H](O)[C@@H]1O,nt,nt,nt,nt,-0.3,-1.6
CSCCC(NC(N)=O)C(=O)Nc1ccc(C)cc1 (configuration not stated),-3.2,62.9*,-0.9,-2.5,-0.3,-2.8
COc1cc(NC(=O)c2cccnc2)c(Cl)cc1NC(=O)c1ccc(Cl)cc1,-11.3,27.6,2.1,1.5,0.2,0.5
CCN(CC)c1ccc(CNc2ccc3c(c2)ncn3CC)cc1,98.5*,-25.3,-2.1,-6.5,nt,-3.3
C=CCn1c(C)cc(C(=O)COC(=O)c2ccc3c(c2)NC(=O)CS3)c1C,98.2*,-2.2,6.8,4.8,-0.2,3.2
Cc1ccccc1Cn1nnc(-c2ccc(F)cc2)n1,92.9*,37.5,1.6,-0.9,0.1,-3.3
O=C(O)C12C[C@H]3C[C@@H](C1)CC(n1ncc(N4CCN(c5ccccc5)CC4)c(Cl)c1=O)(C3)C2,98.2*,-6.8,3.9,2.4,-0.1,8.1
Cc1cc(C(=O)CSc2nnc(N)s2)c(C)n1Cc1cccs1,11.5,-11.0,0.9,-4.4,0.1,6.0
CCOC(=O)N1CCC(Nc2cccc(SC)c2)CC1,97.5*,-2.4,-1.9,-2.0,0.5,-2.2
COc1ccc(CCNC(=O)c2cnn(-c3ccccc3)c2N)cc1OC,nt,nt,nt,nt,nt,2.5
O=C(CCN1CCOCC1)c1ccc(Br)cc1,97.7*,24.8,-1.6,3.1,0.6,1.8
SMILES,ALR inh,PHOSPHO1 inh,A3A deaminase,A3G deaminase,aDG glyco act,rCAG RNA binder
Cc1ccccc1Cn1cc(CN2[C@@H](C)COc3cc(Br)ccc3S2(=O)=O)nn1,nt,nt,nt,nt,nt,0.3
Cc1ccc(-c2nc(CS(=O)(=O)CC(=O)NCCCN3CCOCC3)c(C)o2)cc1,-10.3,52.9,-3.6,-3.4,0.2,-3.9
N#Cc1cccc(-c2csc(C(O)(c3ccccc3)C(F)(F)F)n2)c1 (configuration not stated),nt,nt,nt,nt,0.2,2.7
CC1(C(=O)NS(=O)(=O)c2ccccc2)CCN1C(=O)Cc1cccc2ccccc12 (configuration not stated),nt,nt,nt,nt,0.0,10.9
Cc1ccccc1Cn1cc(COC(=O)NCCc2c[nH]c3ccccc23)nn1,nt,nt,nt,nt,nt,2.1
CCOC(=O)c1[nH]c2ccc(OC)cc2c1NC(=O)c1ccc2c(c1)OCO2,31.2,13.7,-4.3,-7.2,-0.5,3.5
COCCn1c(C)cc(C(=O)COC(=O)c2ccc3ncsc3c2)c1C,-4.6,-8.4,-0.9,0.5,0.1,-1.9
Cc1ccc(-c2nc(CSCC(=O)NCCCN3CCOCC3)c(C)o2)cc1,97.4*,18.2,-4.7,-4.8,0.2,-3.3
